From PubChem BioAssay AID1159580 (chemical genetic matrix, 2015)
Several values for one entry are separate records, joined by “and”; a condition that tells them apart may be missing. Identical values can stand only once. In all, about 5,500 compounds went through this assay and about 2,000 (36%) were called active. Another 18% or so got no clear call; they are omitted. Rule as the data show it: active = normalized growth mostly below about 0.91 (no sharp cut-off); inconclusive = no clear call, values can overlap the other calls; inactive = mostly above about 0.92. This is one part of the list.

Experiment: chemical genetic growth profiling, strain panel (AID 1159580);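 also: tested at 20 µM; growth read once vehicle control cultures reached saturation at 30 °C; 1 = growth at the plate median or of vehicle wells; lower values mean less growth of the strain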
Details: S. cerevisiae deletion strains, growth OD

Measured: normalized growth

CN1C2CCC1CC(OC(c1ccccc1)c1ccccc1N)C2 (stereo unspecified)
inactive: locus YAL013W, strain DEP1, stronger effect = lower value 0.993 | locus YAL021C, strain ccr4, stronger effect = lower value 0.985 | locus YAL026C, strain drs2, stronger effect = lower value 1.01 | locus YAL030W, strain snc1, stronger effect = lower value 0.994 | locus YAL040C, strain CLN3, stronger effect = lower value 1.01 | locus YBL061C, strain skt5, stronger effect = lower value 0.995 | locus YBR009C, strain hhf1, stronger effect = lower value 0.998 | locus YBR021W, strain FUR4, stronger effect = lower value 0.993 | locus YBR023C, strain chs3, stronger effect = lower value 0.989 | locus YBR171W, strain sec66, stronger effect = lower value 1 | locus YBR229C, strain ROT2, stronger effect = lower value 0.998 | locus YBR231C, strain swc5, stronger effect = lower value 1 | locus YBR279W, strain paf1, stronger effect = lower value 1 | locus YCL011C, strain gbp2, stronger effect = lower value 1 | locus YCL016C, strain dcc1, stronger effect = lower value 0.994 | locus YCL029C, strain bik1, stronger effect = lower value 1.03 | locus YCL061C, strain MRC1 (second series), stronger effect = lower value 1 | locus YCL061C, strain MRC1, stronger effect = lower value 0.997 | locus YCL069W, strain vba3, stronger effect = lower value 1 | locus YCR088W, strain abp1, stronger effect = lower value 0.997 | locus YDL005C, strain med2, stronger effect = lower value 0.99 | locus YDL035C, strain GPR1, stronger effect = lower value 1.01 | locus YDL040C, strain nat1, stronger effect = lower value 0.991 | locus YDL074C, strain BRE1, stronger effect = lower value 1 | locus YDL101C, strain DUN1, stronger effect = lower value 1.01 | locus YDL134C, strain PPH21, stronger effect = lower value 1.01 | locus YDL185W, strain tfp1, stronger effect = lower value 1.01 | locus YDL192W, strain arf1, stronger effect = lower value 1.02 | locus YDR001C, strain nth1, stronger effect = lower value 1.01 | locus YDR069C, strain doa4, stronger effect = lower value 1 | locus YDR101C, strain arx1, stronger effect = lower value 1.01 | locus YDR137W, strain rgp1, stronger effect = lower value 0.98 | locus YDR150W, strain NUM1, stronger effect = lower value 1.01 | locus YDR159W, strain sac3, stronger effect = lower value 1 | locus YDR162C, strain NBP2, stronger effect = lower value 1 | locus YDR195W, strain ref2 0.976 | locus YDR297W, strain sur2, stronger effect = lower value 1.01 | locus YDR318W, strain mcm21, stronger effect = lower value 1.01 | locus YDR334W, strain swr1, stronger effect = lower value 1 | locus YDR335W, strain msn5, stronger effect = lower value 0.996 | locus YDR363W, strain ESC2, stronger effect = lower value 0.962 | locus YDR388W, stronger effect = lower value 1.01 | locus YDR392W, strain spt3, stronger effect = lower value 1.01 | locus YDR502C, strain sam2, stronger effect = lower value 1.01 | locus YEL003W, strain gim4, stronger effect = lower value 1.01 | locus YEL037C, strain rad23, stronger effect = lower value 1 | locus YEL061C, strain CIN8 (second series), stronger effect = lower value 1.03 | locus YEL061C, strain CIN8, stronger effect = lower value 1 | locus YER002W, strain NOP16, stronger effect = lower value 1 | locus YER015W, strain faa2, stronger effect = lower value 0.987 | locus YER016W, strain bim1, stronger effect = lower value 0.991 | locus YER110C, stronger effect = lower value 1.01 | locus YER111C, strain swi4, stronger effect = lower value 0.989 | locus YER155C, strain BEM2 (second series), stronger effect = lower value 0.988 | locus YER155C, strain BEM2, stronger effect = lower value 0.996 | locus YER167W, strain BCK2, stronger effect = lower value 1.02 | locus YFR010W, strain ubp6, stronger effect = lower value 0.996 | locus YGL078C, strain dbp3, stronger effect = lower value 1.01 | locus YGL086W, strain mad1, stronger effect = lower value 1.01 | locus YGL167C, strain pmr1, stronger effect = lower value 0.999 | locus YGL173C, strain kem1, stronger effect = lower value 0.999 | locus YGL227W, strain vid30, stronger effect = lower value 0.991 | locus YGL240W, strain doc1, stronger effect = lower value 0.997 | locus YGL248W, strain PDE1, stronger effect = lower value 1.01 | locus YGL253W, strain hxk2, stronger effect = lower value 0.998 | locus YGR078C, strain PAC10, stronger effect = lower value 1.01 | locus YGR135W, strain pre9, stronger effect = lower value 1.01 | locus YGR229C, strain SMI1, stronger effect = lower value 0.992 | locus YGR252W, strain gcn5, stronger effect = lower value 1 | locus YHR013C, strain ard1, stronger effect = lower value 0.979 | locus YHR027C, strain rpn1, stronger effect = lower value 0.999 | locus YHR030C, strain SLT2, stronger effect = lower value 1.01 and 0.978 | locus YHR079C, strain IRE1 (second series), stronger effect = lower value 1.01 | locus YHR079C, strain IRE1, stronger effect = lower value 0.991 | locus YHR094C, strain hxt1, stronger effect = lower value 1.01 | locus YHR129C, strain ARP1, stronger effect = lower value 1.01 | locus YHR142W, strain chs7, stronger effect = lower value 1 | locus YHR200W, strain rpn10, stronger effect = lower value 1.02 | locus YIL066C, strain RNR3, stronger effect = lower value 0.994 | locus YIL073C, strain SPO22, stronger effect = lower value 1.05 | locus YIL125W, strain kgd1, stronger effect = lower value 1 | locus YIR030C, strain dcg1, stronger effect = lower value 1.01 | locus YJL092W, strain hpr5, stronger effect = lower value 1.01 | locus YJL095W, strain BCK1 (second series), stronger effect = lower value 1.01 | locus YJL095W, strain BCK1, stronger effect = lower value 1 and 0.969 | locus YJL115W, strain asf1, stronger effect = lower value 0.997 | locus YJL129C, strain trk1, stronger effect = lower value 1.01 | locus YJL134W, strain LCB3, stronger effect = lower value 1.01 | locus YJL154C, strain vps35, stronger effect = lower value 1 | locus YJL164C, strain tpk1, stronger effect = lower value 1 | locus YJL166W, strain qcr8, stronger effect = lower value 1.02 | locus YJL168C, strain set2, stronger effect = lower value 1.01 | locus YJL187C, strain SWE1 (second series), stronger effect = lower value 1.01 | locus YJL187C, strain SWE1, stronger effect = lower value 0.998 | locus YJR043C, strain POL32, stronger effect = lower value 1.02 | locus YJR066W, strain TOR1, stronger effect = lower value 0.926
